Where “and” joins values, the source holds several entries; their conditions need not be identical. Equal values may be shown once. Inconclusive results are not listed. Calls of active or inactive are those of the source. The call rests on the fitted dose curve; in most records, active means well fitted inhibition curve with a large enough effect in the signal ratio, with a control signal flat (not every such curve was filed as active); inconclusive means small, poorly fitted or top-dose-only effect, or effect the other way, or a change in a side signal; inactive means no such curve, though single readings can be large or run the other way; the % refers to the signal ratio.
On the % scale 0 is the no-effect control and ±100 the full control effect.

Sequence of Retinoic acid receptor RXR-alpha (Homo sapiens) (P19793 whole entry, looked up): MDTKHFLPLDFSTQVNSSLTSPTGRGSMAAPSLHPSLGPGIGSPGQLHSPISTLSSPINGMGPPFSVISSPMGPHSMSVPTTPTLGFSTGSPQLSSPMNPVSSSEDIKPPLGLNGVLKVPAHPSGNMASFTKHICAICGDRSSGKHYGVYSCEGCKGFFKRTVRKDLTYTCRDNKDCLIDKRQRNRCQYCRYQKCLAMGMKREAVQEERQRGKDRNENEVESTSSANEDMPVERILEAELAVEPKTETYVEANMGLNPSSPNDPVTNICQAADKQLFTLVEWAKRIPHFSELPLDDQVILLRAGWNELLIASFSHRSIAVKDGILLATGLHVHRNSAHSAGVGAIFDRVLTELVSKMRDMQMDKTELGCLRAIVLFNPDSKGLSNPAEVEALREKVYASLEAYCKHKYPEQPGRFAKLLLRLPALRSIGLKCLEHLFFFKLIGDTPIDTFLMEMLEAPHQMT

This assay addresses Retinoic acid receptor RXR-alpha (Homo sapiens) (UniProt P19793). The assay can be described thus: qHTS assay for small molecule antagonists of retinoid X receptor alpha signaling (AID 588546). As to conditions: HEK293T RXRa-UAS-bla, beta-lactamase ratio, antagonist mode. From the text:
NIH Chemical Genomics Center [NCGC] U.S. Environmental Protection Agency [EPA] National Institutes of Environmental Health Sciences [NIEHS] National Toxicology Program [NTP] NCGC Assay Overview The Retinoid X receptor (RXR), a nuclear hormone receptor is expressed in liver, spleen, placenta, epidermis, central nervous system. These receptors are able to form homo and heterodimers with other nuclear receptors and due to this heterodimerizing ability, RXR functions as master regulators producing diverse physiological effects. Three subtypes of RXR exist; alpha, beta and gamma. Retinoid X receptor alpha (RXR-alpha) has potential roles in metabolic signaling pathways, skin alopecia, dermal cysts, cardiac development, insulin sensitization etc. Therefore screening environmental chemicals on RXR-alpha signaling can be used for the studies focused on such therapeutic applications.
NCGC Assay Protocol Summary Using a beta-lactamase reporter-gene under control of Retinoid X receptor--alpha (RXR-alpha) response element, a cell-based assay [GeneBLAzer (RXR-alpha -UAS-bla assay developed by Invitrogen] was used to measure RXR-alpha ligands signaling. GeneBLAzer RXR-alpha -UAS-bla HEK293T cells were used with assay medium containing 2% charcoal-stripped FBS. The assay was performed in clear bottom black Greiner 1536-well plates. Library compounds were measured for their ability to inhibit the reporter gene activity. Compounds were screened in a titration series in 1536-well format. The fluorescence intensity (405 nm excitation, 460/530 nm emission) was measured using an EnVision plate reader. Data was normalized relative to 9-cis-retinoic acid control (500 nM, 100%), and DMSO only wells (basal, 0%). Concentration-response titration points for each compound were fitted to the Hill equation yielding concentrations of half-maximal inhibition (IC50) and maximal response (efficacy) values. qHTS protocol for RXR-alpha beta-lactamase assay in antagonist mode [Step] [Parameter] [Value] [Description] 1. Reagent; 5 uL; 2500 cells/well 2. Incubation; 37 C for 4 hrs 3. Compounds; 23 nL; 0.59 nM to 92 uM 4. Controls (DMSO); 23 nL 5. Agonist (Stimulator); 1uL; 9-cis-retinoic acid at 500 nM and 100 nM final concentrations 6. Incubation; 37 C for 18 hrs 7. Detection reagent; 1 uL of CCF4-dye 8. Incubation; RT for 2 hrs 9. Detection; Fluorescence; Envision plate reader
In general terms: In qHTS, concentration-response curves come from the screen itself.
On to `CCC(O)C(C)(C)C` (stereo not given), for which the max response was -2.9% (inactive).

Turning to `CCCOCC(C)OCC(C)O` (stereo not given), the max response was 13.7% (inactive).

`O=Cc1ccc(Cl)cc1`: the max response is -5.61% (inactive).

Regarding `CN(C)CCCCl`, the max response was -2.2% (inactive).

As to `CCCCC=O`, the max response was -1.19% (inactive).

For the molecule `CCC(C)O` (stereo not given), the max response is 4.59% (inactive).

Consider `O=C(Cl)c1cccc([N+](=O)[O-])c1`, for which the max response is 24.8% (inactive).

On to `CCCC(Cl)CCCC(Cl)CCC(Cl)CCC(Cl)CCC(Cl)CCCC(Cl)CCC` (stereo not given), for which the max response was -10.6% (inactive).

For the molecule `Cc1ccc2ccccc2c1[N+](=O)[O-]`, the max response was 2.75% (inactive).

As for `O=C(O)c1cccc([N+](=O)[O-])c1`, the max response was -4.13% (inactive) and 8.19% (inactive).

As for `NC=O`, the max response is -7.48% (inactive).

On to `Cc1c(N)cccc1N`, for which the max response was -6.28% (inactive).

As for `CC(C)(C)OCC1CO1` (stereo not given), the max response was -4.17% (inactive).

Take `O=C(O)CNC(=O)c1ccc(CO)o1`: the max response was -8.36% (inactive).

In the case of `O=C(O)CNC(=O)c1ccc([N+](=O)[O-])cc1`, the max response is 23.2% (inactive).

In the case of `COC(=O)CCCC(=O)OC`, the max response was -11% (inactive).

As for `CC(C)CCOC(=O)/C=C/c1ccccc1`, the max response was -10.7% (inactive).

Turning to `NC(=O)/N=N/C(N)=O`, the max response is -2.12% (inactive).

With `BrC(Br)C(Br)Br`, the max response was -0.43% (inactive).

In the case of `Clc1ccc(Cl)c(Cl)c1Cl`, the max response was 10.9% (inactive) and -11.3% (inactive).

In the case of `Cc1ccc(Cl)cc1`, the max response is 8.67% (inactive).

As to `CCOCCO`, the max response is 7.78% (inactive).

For `CN(C)c1cccc(O)c1`, the max response is 8.46% (inactive).

With `CCN(CC)c1cccc(O)c1`, the max response is 9.83% (inactive).

Turning to `COc1ccc(OC)cc1`, the max response is 0.277% (inactive).

In the case of `O=C1OC(=O)c2cc([N+](=O)[O-])ccc21`, the max response was 1.57% (inactive).

With `Cc1ccc(C)c(O)c1`, the max response is 6.26% (inactive).

In the case of `C=CC(=O)OCCCC`, the max response was -2.2% (inactive).

On to `Nc1cc(Cl)c([N+](=O)[O-])cc1O`, for which the max response is -8.94% (inactive).

For the molecule `O=C(O)c1ccccc1[N+](=O)[O-]`, the max response is 2.43% (inactive).

`CCOc1ccccc1N`: the max response is 20.5% (inactive).

Turning to `ClCCl`, the max response was 5.83% (inactive).

Consider `NS(=O)(=O)O`, for which the max response was 17% (inactive).

Consider `CCCCC(CC)COC(=O)CCCCC(=O)OCC(CC)CCCC` (stereo not given), for which the max response is 12% (inactive) and 4.32% (inactive).

For the molecule `CCCCCCCCCCCCC1CO1` (stereo not given), the max response was 7.51% (inactive).

On to `Cc1cccc(C)c1O`, for which the max response was -1.13% (inactive).

Take `C=CCOC(=O)COCCC(C)C`: the max response is 9.99% (inactive).

Take `O=[N+]([O-])c1c(Cl)cc(Cl)cc1Cl`: the max response was 8.69% (inactive).

For the molecule `CC(C)=C1CCC(C)CC1=O` (stereo not given), the max response was 6.87% (inactive).

`CCC=O`: the max response was 0.991% (inactive).

The values above are taken from PubChem BioAssay (NCATS).
